From the supplement of paper PMC6555819

system: VDR:RXRa (NR concentration 270 nM, RXRa partner concentration 90 nM); assay: PBM binding z-score (relative to random genomic background probes); higher = stronger binding; sequences stand for … in GC…GCGATTGACAGCGTAGAATGAAGG
Description: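 Protein-binding microarray (Agilent 4x180K custom design, double-stranded 60-nt probes: 5' GC cap, 34-nt variable region, 24-nt constant primer region; full probe sequence given). Purified or IVT nuclear receptor:RXRα heterodimers (3:1 NR:RXRα, mostly 270:90 nM) or homodimers were incubated for 1 h in PBS with 2% milk and no ligand, then detected with Alexa488 antibodies. Fluorescence from o1-orientation probes (~5 replicates averaged) was converted to z-scores against 500 random hg19 background probes. Variable regions are seed direct-repeat (DR0–DR5) sites, all their single-nucleotide variants and half-site ablations.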

Sequence | PBM binding z-score
CCGACTGGGACATAAGGTTACCATAAGCCAGCCC | 0.181
ACTTACGGGTCAACGAGGTTACAGCACGCGTATA | 7.79
TCTATTAGTCGAAGGGCAACCGACGAGTCCGTTT | 0.789
TCAAATAGGTAAATGCTAGGTGAAAGTCCGATCT | 0.866
TCTGCTAGGTTAGTTGGTCAGCTAACGAGCTGCC | -0.449
TGAATGAGGTTAAAGATCCGGGAACGTGGCGTCG | 1.03
GCGAGCAGGCCATTTGGGTCACTCAATGACGGGC | 0.881
GCGACTGGGGCAAAGCAGGTTACCACAAGGTTGG | 0.0392
ATTGAAAGGTCGACGAGGTGAGTATACACCGTTT | 5.31
TCTCGGAGGACAGGAAAGGTCAGAGCTCGACATC | 2.7
CGAACTAGGTCATCCAGGACAATGAATACATTGA | 4.99
GCTGCTAGGTCAACTTATGGTCAGCTAAAGCTCG | 2.04
GCTATTAGTTGTAAGGGCAACCGAATGATTCTCG | 0.148
TCATATAGGTAAATGCTAGTTGAAAGTCCGATCT | 1.07
CCAGACAGGTGACAGGTAACTCAGTCTGGTACGC | -0.206
CATATTAGTTGACCATAAGGGCAACCGAAGCTCG | 0.551
TAGCTTAGGTCATTGGGCCAGTATAGTACGCATC | 2.4
CTACCAAGGTGAACAAGGTCTTTGATTACTATTC | 3.6
CCTACTGGGCCATAAGGTCATTGATATCAACGTT | 3.71
TCTTGTAGCTCAAAGGTTAAGAAAGCCGAAGCCT | 0.581

Sequence | PBM binding z-score
TCTCGGAGGACACCAAGGTCAGAGCTTTCCAGAG | 3.36
TCATATCGGTAAAAGGTGAAAGTCGGTGTGGTAA | 1.54
CGAACTAGGTCATCCATGACAGTGAATACATTGA | 2.45
ATATGTAGTTTACATCCGGGTCATTCAGGCTATG | 3.49
CCGACTGGGGCAGGGTTACCATAACGCACAGCCA | 0.216
TCATATAGGTAAAAGGTGAAATTCGGTGTGGTAA | 1.58
TAGCCTAGGTCATGCGGGCCTGTATAGTGTCGGC | 1.75
TCTTGTAGATCAACAGGAGATTAAGAAAGATCGA | 0.136
CCTAGCAGGCCAATCTGGGTTACTCAAGGCTTGA | -0.43
GCGACTGGGGCATCAGCAGGTTACGATAACTTAA | 0.0769
ATACCAAGGTGATCGTGAAGTCGTTGATACTAAC | 0.0498
CCTACTGGGCCACGAAAGCTCATTGATTCAGTGA | -0.828
TCAGACAGGTGAAGGCAACTCAGGTACGCAGTCG | 0.552
GCTGGGAGGACAAGGTCAGAGCTTTGTCCGTAGA | 1.4
TCAGACAGGTGAAGGTAACGCAGGTACGCAGTCG | 0.637
GCTGCTAGGTCAACAGATGGTCAGCTAAAGCTCG | 1.11
AGAATGAGGTTATACGTAGATCAGTGAAGAAAGT | 1.31
AGAATGAGGTTATTAAGATCAGGGGATTGCGGTC | 2.36
TGAATGAGGTTAAAAATCAGGGAACGTGGCGTCG | 0.855
CCTCGGAGGGCAACAGGAGGTCAGAGCTGCCAGA | 3.12
